Screens: PubChem, National Center for Advancing Translational Sciences (NCATS)
This is a sample that favours compounds with a hit; in the whole collection about 11% have one here.
IMPase inh – IMPase inhibition in cells; P97697; CHO-M1 cells, IP1 accumulation, HTRF TR-FRET ratio; inhibition (IP1 accumulation), % at 46.1 µM; 120,000 tested, under 10 active; AID 901; active = well fitted curve in the direction sought with a large enough effect in the signal ratio, not every such curve was filed as active; inconclusive = small, poorly fitted or top-dose-only effect, or a change in a side signal; inactive = no such curve, though single readings can be large or run the other way; the % refers to the signal ratio;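 also: cells stimulated with carbachol in lithium chloride buffer; higher means more IMPase inhibition seen as more IP1 and lower FRET ratio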
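The IP-One HTRF competitive assay in carbachol-stimulated CHO-M1 cells quantifies cellular IP1. Compounds spanned up to 46 uM final, and activity is expressed as AC50 from concentration-response fits of the ratio and donor data.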
12-hLO inh – 12-hLO (ALOX12) enzyme inhibition. Potency, µM (series often up to 57.1 µM), hits mostly inhibitors. purified 12-hLO, xylenol orange hydroperoxide absorbance. AID 1452. 150,000 compounds, 0.12% hits; also: nearly all actives have a fitted effect of over 55% in size
Target sequence (P18054 whole entry, looked up): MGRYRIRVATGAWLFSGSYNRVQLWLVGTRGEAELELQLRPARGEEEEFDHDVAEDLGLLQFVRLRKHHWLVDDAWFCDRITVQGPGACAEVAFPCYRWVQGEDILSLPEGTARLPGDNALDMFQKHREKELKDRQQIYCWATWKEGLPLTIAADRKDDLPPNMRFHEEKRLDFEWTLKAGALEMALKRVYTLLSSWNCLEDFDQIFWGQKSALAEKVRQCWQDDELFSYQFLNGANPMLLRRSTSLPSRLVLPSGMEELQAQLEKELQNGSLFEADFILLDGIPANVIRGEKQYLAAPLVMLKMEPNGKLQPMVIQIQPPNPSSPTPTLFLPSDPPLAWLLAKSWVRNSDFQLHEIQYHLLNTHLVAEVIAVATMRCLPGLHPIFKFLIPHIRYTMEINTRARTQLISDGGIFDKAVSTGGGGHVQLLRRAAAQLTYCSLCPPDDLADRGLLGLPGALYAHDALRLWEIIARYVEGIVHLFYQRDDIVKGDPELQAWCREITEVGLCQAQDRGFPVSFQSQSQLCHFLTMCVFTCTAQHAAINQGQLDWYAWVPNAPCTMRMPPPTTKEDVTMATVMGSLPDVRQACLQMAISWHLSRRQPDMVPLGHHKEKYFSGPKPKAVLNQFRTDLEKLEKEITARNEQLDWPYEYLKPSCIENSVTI
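Purified human 12hLO (150 nM final) was preincubated with compounds for 15 min at room temperature in 25 mM Hepes pH 7.0, 0.01% Triton X-100, then reacted with 40 uM arachidonic acid for 30 min. Hydroperoxide was detected with ferrous iron/xylenol orange.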
ALDH1A1 inh – ALDH1A1 (human) enzyme inhibition; P00352; Purified ALDH1A1, NADH fluorescence, propionaldehyde substrate; Potency, µM (highest dose often 75.3 µM), hits mostly inhibitors; 220,000 compounds, 7.3% hits; active = well fitted inhibition curve with a large enough effect, not every such curve was filed as active; inconclusive = small, poorly fitted or top-dose-only effect, or another doubt; inactive = no such curve, though single readings can be large or run the other way
PNC assembly inh – inhibitors of perinucleolar compartment assembly. PC3M PTB-GFP, PNC prevalence imaging, 16 h; stronger effect = lower value. activity change (PNC), negative = inhibition, % at 10 µM. 140,000 compounds, 3.1% hits. AID 2417;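 active = readout at or below -70, meaning at least 70% loss of cells showing the perinucleolar compartment, a nuclear body marking cancer cells; inconclusive = readout between -30 and a set limit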
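Read-out is percentage of cells bearing a perinucleolar compartment, from automated 20x imaging of fixed, Hoechst-stained PC3M PTB-GFP cells. Cells were seeded 4 h, then exposed 16 h to compound (23 nl of library stock) in duplicate plates.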
IMPase Li cell – IMPase inhibition in cells with lithium potentiation. CHO-M1 cells, IP1 TR-FRET (IP-One), carbachol + lithium. Potency, µM (series often up to 59.4 µM), usual class: inhibitors. 210,000 compounds, 0.35% hits. AID 1457;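 also: IP1 builds up when IMPase is blocked and the TR-FRET signal falls; nearly all actives have a fitted effect of over 50% in size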
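CHO cells stably expressing M1 receptor (2000/well) were cultured 16–30 h, then exposed to compounds with a small lithium addition for 30 min at 37C. IP1 was measured by TR-FRET competition; AC50 from Hill fits.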
HPGD block – blocks human HPGD enzyme activity. P15428. purified HPGD, NADH fluorescence kinetic, PGE2 substrate. Potency, µM, actives largely listed as inhibitors. 150,000 compounds, 4.3% hits. AID 894; active = well fitted inhibition curve with a large enough effect, not every such curve was filed as active; inconclusive = small, poorly fitted or top-dose-only effect, or another doubt; inactive = no such curve, though single readings can be large or run the other way
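NADH formation kinetics: reaction with 30 uM PGE2 and 1 mM NAD+ (final), 20 nM enzyme, Tris-HCl pH 8 with Tween 20, after 15 min compound preincubation at room temperature. Fluorescence change, last versus first of five reads.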
Hits are given with their value; - = inactive; ? = inconclusive; . = no result given; [ ] = dose if it differs, or a comment. Unless noted, calls follow the shape of the dose curve; as a rule, active = well fitted curve in the direction sought with a large enough effect; inconclusive = small, poorly fitted or top-dose-only effect, or another doubt; inactive = no such curve, though single readings can be large; an effect the other way counts as inactive or inconclusive.

SMILES | IMPase inh | 12-hLO inh | ALDH1A1 inh | PNC assembly inh | IMPase Li cell | HPGD block
Cc1sc(NC(=O)CCl)c(C(=O)c2ccccc2)c1C | -[1.84 µM] | - | 0.71µM | - | - | 28µM
O=C(NC(=S)Nc1ccc(S(=O)(=O)Nc2nccs2)cc1)c1ccc(F)cc1 | . | - | 17.8µM | - | - | -
O=C(c1cnn(C(=O)c2cccc(S(=O)(=O)N3CCOCC3)c2)c1)c1ccccc1O | . | . | 3.5µM | . | - | .
Cc1ccc(NC(=O)CCSCCC(=O)Nc2ccc(C)c(C)c2)cc1C | - | - | 17.8µM | - | - | -
CC[C@H]1NC(=O)c2cc(S(N)(=O)=O)c(Cl)cc2N1 | - | - | - | . | - | -
O=C(c1noc2c1CCc1ccccc1-2)N1CCCc2ccccc21 | - | - | 13µM | - | - | -
CN(C)C(=O)c1ccc(-c2nc(NCc3cccs3)c3ccccc3n2)cc1 | . | - | - | . | - | 15.8µM
COc1ccccc1OCc1nc(-c2cccc(C)c2)no1 | - | . | . | . | . | .
COc1ccccc1C(=O)O/N=C(/c1ccncc1)c1ccc([N+](=O)[O-])cc1 | . | . | 20µM | . | - | .
CNS(=O)(=O)c1cccc(C(=O)Nc2cccc(Cl)c2)c1 | - | - | - | -94 | - | -
CCOC(=O)c1oc2ccc(CNC(C)(C)C)c(Cl)c2c1C | - | - | - | -118.9 | - | -
Cc1nnc(C)c2c(C)n(-c3ccc(Br)cc3)c(C)c12 | - | - | - | ? | - | -
O=C1CCC(=O)N1c1ccc(CSc2nnnn2C2CCCCC2)cc1 | - | - | ? | ? | - | -
Cc1cc(-c2nnc(SCC(=O)Nc3ccccc3C(F)(F)F)o2)c(C)n1-c1ccccc1 | - | - | 11µM | - | - | -
CCOc1ccc2nc(NC(=O)CS(=O)(=O)c3ccc(C)cc3)sc2c1 | - | - | 25µM | - | - | -
O=C(O)CC(=O)Nc1ccccc1 | - | - | - | - | - | -
CCCc1nc2ccccc2c2nc(N)nn12 | - | - | - | - | - | -
Cc1ccc(NC(=O)CN(C)C(=O)Cn2ncc(Cl)c(Cl)c2=O)cc1 | - | - | 28µM | - | - | -
N#Cc1cc(C(=O)c2cc(F)ccc2O)cn(-c2nccs2)c1=O | . | - | ? | - | - | 11µM
COc1ccc(NS(=O)(=O)c2ccc(S(=O)(=O)N3CCOCC3)cc2)cc1 | . | . | 1.4µM | . | - | .
CCOC(=O)N1CCC(NS(=O)(=O)c2ccc3c(c2)CCN3C(C)=O)CC1 | - | - | - | ? | - | -
Clc1cccc(CN2CCN(c3nc4nonc4nc3NC3CC3)CC2)c1 | . | . | - | . | - | .
COc1ccc(NS(=O)(=O)c2cc(OC)ccc2NC(=O)c2cc(C)oc2C)cc1 | - | ? | 3.2µM | -100 | - | -
CC=C(/C(=C/C)c1ccc(O)cc1)c1ccc(O)cc1 | - | - | - | . | - | -
NS(=O)(=O)c1ccc(Nc2nc(-c3ccc4ccccc4c3)cs2)cc1 | - | - | - | - | - | -
SMILES | IMPase inh | 12-hLO inh | ALDH1A1 inh | PNC assembly inh | IMPase Li cell | HPGD block
CC(C)CN1CC[C@@]2(CCCN(C(=O)c3cnccn3)C2)C1 | . | - | - | . | - | -
COc1ccccc1-c1cc(=O)c2cc(O)ccc2o1 | - | - | - | . | - | 15.8µM
c1ccc2sc(SCN(C3CCCCC3)C3CCCCC3)nc2c1 | . | -[11.4 µM] | -[13.5 µM] | . | - | -
CCc1nc2nc(C)c(NS(=O)(=O)c3ccc(C)cc3)c(=O)n2[nH]1 | - | . | . | . | . | .
Cc1nn(C)c(C)c1/C=C1/SC(=S)NC1=O | - | - | ? | - | - | -
Cc1cc(-c2cc(C)c(O)c(C(C)(C)C)c2)cc(C(C)(C)C)c1O | . | -[11.4 µM] | -[13.5 µM] | . | - | -
COc1ccccc1CN1CC[C@@]2(CCCN(C(=O)c3cccc(F)c3)C2)C1 | . | - | ? | . | - | -
S=c1[nH]nc(Cc2cccc3ccccc23)n1-c1ccccc1 | - | ? | ? | - | - | 14.1µM
COCC(=O)N1CCC2(CC1)CCN(c1ccccc1)CC2 | . | - | ? | . | - | -
O=C(c1ccncc1)N1CCC2(CCCN(c3ccccc3)C2)CC1 | . | - | - | . | - | -
COc1ccc2c(c1)Cc1sc(NC(=O)c3ccccc3)nc1-2 | - | - | ? | - | - | ?
CCOC(=O)N1CCC(N2C(=O)c3ccccc3C2Nc2ccc(S(=O)(=O)N3CCCCC3)cc2)CC1 (stereo not drawn) | . | . | 25µM | . | - | .
CCn1c(SCC(=O)NCc2ccco2)nnc1C(C)C | - | - | 4µM | ? | - | -
COc1cc(/C=C2\C(=O)ON=C2c2ccccc2)cc(OC)c1OC | - | - | ? | ? | - | 14µM
Cc1ccc(S(=O)(=O)Nc2cc3c(cc2NCc2ccccc2)n(C)c(=O)n3C)c(C)c1 | - | . | . | . | . | .
COc1ccc(OC)c(NC(=O)Cn2cc(C#N)c3cc(Br)ccc32)c1 | - | - | - | ? | - | -
COc1ccc(CNC(=O)CCCNS(=O)(=O)c2cccc3nonc23)cc1 | - | - | 14µM | - | - | -
CN(C(=O)COC(=O)c1cc(S(=O)(=O)N2CCOCC2)c(Cl)cc1Cl)C1CCS(=O)(=O)C1 (stereo not drawn) | . | . | - | . | - | .
CCn1c(SCC(=O)NCCc2ccccc2)nnc1-c1cccs1 | - | - | - | - | - | 28µM
CCN(CC)S(=O)(=O)N1CCC(C(=O)NCc2ccc(C)cc2)CC1 | - | - | 4.5µM | - | - | -
Cc1ccc(N2C(=O)[C@@H]3[C@H](C2=O)[C@H]2C=C(C(=O)c4ccccc4)C=CN2[C@@H]3C(=O)c2ccc(Cl)cc2)cc1 | . | - | 25.1µM | ? | - | 39.8µM
CN(C)C(=S)Nc1ccc2c(c1)OCO2 | . | . | 10µM | . | - | .
O=C(CCC(=O)Nc1nnc(C2CCCCC2)s1)NCc1cccs1 | - | - | - | ? | 14µM | -
S=C(S)O[C@@H]1C[C@@H]2C[C@H]1[C@@H]1CCC[C@H]21 | - | ? | - | . | - | -
CCC(C(=O)NC(C)CCc1ccco1)n1nc(C)n2c(cc3occc32)c1=O (stereo not drawn) | - | - | ? | -100 | - | -
CC1CCN(C(=O)/C(=C/c2ccccc2Cl)c2ccccc2)CC1 | - | - | ? | - | - | 11µM
CSc1nc(N(C)NC(=O)c2ccc(F)cc2)c2ccccc2n1 | - | - | - | -83 | - | -
CSc1nsc(SCC(=O)Nc2nc3ccc(C)cc3s2)n1 | - | - | 39.8µM | - | - | -
